# According to PubChem BioAssay (EPA / NIEHS):
# Activity calls are given as the source filed them. The calls were made as follows: active = hit-call score of the fitted dose curve at least 0.9, where 1 is the maximum; inactive = score below 0.9.
# Tests used:
# Details in all cases: mRNA level, 48 h; actives raise or lower the signal
# [1] = read-out: growth arrest and DNA damage 45 (GADD45A), GADD45A (gene 1647); assay: LTEA_HepaRG_GADD45A: Life Technologies and Expression Analysis (LTEA) Assay for growth arrest and DNA damage 45 (GADD45A) using HepaRG (AID 2283458)
# How it was run: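 Human HepaRG liver cells are treated in duplicate for 48 h with chemicals in 0.5% DMSO, highest concentration 100 uM. Expression is read by qRT-PCR and analyzed in both directions against vehicle.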
# [2] = read-out: Forkhead box O3 (FOXO3), FOXO3 (gene 2309); assay: LTEA_HepaRG_FOXO3: Life Technologies and Expression Analysis (LTEA) Assay for Forkhead box O3 (FOXO3) using HepaRG (AID 2283459)
# How it was run: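 Differentiated human HepaRG cells in serum-free induction medium were exposed in duplicate for 48 h to eight half-log concentrations up to 100 uM in 0.5% DMSO. FOXO3 mRNA was quantified by qRT-PCR, normalized to ACTB, GAPDH and POLR2A, with bidirectional fitting versus DMSO.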
# [3] = read-out: growth arrest and DNA damage 45 (GADD45B), GADD45B (gene 4616); assay: LTEA_HepaRG_GADD45B: Life Technologies and Expression Analysis (LTEA) Assay for growth arrest and DNA damage 45 (GADD45B) using HepaRG (AID 2283461)
# How it was run: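 qRT-PCR read-out (Fluidigm TaqMan, housekeeping-normalized) of mRNA change in human HepaRG cells after 48 h chemical exposure; 8-point curve, top 100 uM, half-log steps, 0.5% DMSO vehicle; gain or loss fitted relative to DMSO baseline.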
# [4] = read-out: ABC Transporter (ABCC3), ABCC3 (gene 8714); assay: LTEA_HepaRG_ABCC3: Life Technologies and Expression Analysis (LTEA) Assay for ABC Transporter (ABCC3) using HepaRG (AID 2283462)
# How it was run: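 qRT-PCR read-out of ABCC3 transcript, normalized to three housekeeping genes (ACTB, GAPDH, POLR2A), after 48 h chemical exposure of human HepaRG cells. Eight half-log concentrations, highest 100 uM, in 0.5% DMSO; gain or loss fitted relative to DMSO baseline.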
# [5] = read-out: ABC Transporter (ABCB11), ABCB11 (gene 8647); assay: LTEA_HepaRG_ABCB11: Life Technologies and Expression Analysis (LTEA) Assay for ABC Transporter (ABCB11) using HepaRG (AID 2283463)
# How it was run: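 Differentiated human HepaRG cells were exposed for 48 h in serum-free induction medium to eight half-log concentrations up to 100 uM in 0.5% DMSO. ABCB11 mRNA was quantified by qRT-PCR, normalized to ACTB, GAPDH and POLR2A, and fitted bidirectionally versus DMSO.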
# [6] = read-out: ATP-citrate lyase (ACLY), ACLY (gene 47); assay: LTEA_HepaRG_ACLY: Life Technologies and Expression Analysis (LTEA) Assay for ATP-citrate lyase (ACLY) using HepaRG (AID 2283466)
# How it was run: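 Differentiated human HepaRG cells in serum-free induction medium exposed 48 h, in duplicate, to eight half-log concentrations from 100 uM top in 0.5% DMSO; ACLY mRNA measured by qRT-PCR, normalized to ACTB, GAPDH, POLR2A, fitted bidirectionally versus DMSO.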
# [7] = read-out: Peroxisomal acyl-coenzyme A oxidase 1 (ACOX1) gene, ACOX1 (gene 51); assay: LTEA_HepaRG_ACOX1: Life Technologies and Expression Analysis (LTEA) Assay for Peroxisomal acyl-coenzyme A oxidase 1 (ACOX1) gene using HepaRG (AID 2283467)
# How it was run: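 Differentiated human HepaRG cells were exposed in duplicate for 48 h in serum-free induction medium to eight half-log concentrations up to 100 uM in 0.5% DMSO. ACOX1 mRNA was then quantified by TaqMan qRT-PCR, normalized to ACTB, GAPDH and POLR2A.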
# [8] = read-out: Alkaline Phosphatase, Placental (ALPP) gene, ALPP (gene 250); assay: LTEA_HepaRG_ALPP: Life Technologies and Expression Analysis (LTEA) Assay for Alkaline Phosphatase, Placental (ALPP) gene using HepaRG (AID 2283468)
# How it was run: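 qRT-PCR readout of ALPP mRNA (Fluidigm TaqMan), normalized to ACTB/GAPDH/POLR2A, after 48 h chemical exposure of HepaRG cells; 8-point half-log series, top 100 uM, 0.5% DMSO vehicle. Bidirectional curve fit versus DMSO baseline.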
# [9] = read-out: Bcl-2 (BAD) gene, BAD (gene 572); assay: LTEA_HepaRG_BAD: Life Technologies and Expression Analysis (LTEA) Assay for Bcl-2 (BAD) gene using HepaRG (AID 2283469)
# How it was run: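 Differentiated human HepaRG cells in serum-free induction medium were exposed in duplicate for 48 h to eight concentrations (top 100 uM, half-log steps, 0.5% DMSO). BAD mRNA was quantified by qRT-PCR normalised to ACTB, GAPDH and POLR2A, with bidirectional fitting versus DMSO.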
# [10] = read-out: Bcl-2 (BAX) gene, BAX (gene 581); assay: LTEA_HepaRG_BAX: Life Technologies and Expression Analysis (LTEA) Assay for Bcl-2 (BAX) gene using HepaRG (AID 2283470)
# How it was run: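 Concentration-response endpoint fitted in both directions relative to 0.5% DMSO vehicle. Human HepaRG cultures receive test chemicals for 48 h at up to 100 uM; BAX mRNA is quantified by qRT-PCR against housekeeping genes.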
# [11] = read-out: adenosine kinase (ADK) gene, ADK (gene 132); assay: LTEA_HepaRG_ADK: Life Technologies and Expression Analysis (LTEA) Assay for adenosine kinase (ADK) gene using HepaRG (AID 2283471)
# How it was run: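 HepaRG (human liver), 48 h chemical exposure, 8-pt half-log series, top 100 uM, 0.5% DMSO vehicle. Readout: ADK mRNA by qRT-PCR vs housekeeping genes; bidirectional curve fit relative to DMSO baseline.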
# [12] = read-out: Alpha-fetoprotein (AFP) gene, AFP (gene 174); assay: LTEA_HepaRG_AFP: Life Technologies and Expression Analysis (LTEA) Assay for Alpha-fetoprotein (AFP) gene using HepaRG (AID 2283472)
# How it was run: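 After a 48 h plating period, cells are moved to serum-free induction medium and dosed in duplicate (100 uM maximum, half-log dilutions, 0.5% DMSO) for another 48 h. Total RNA goes to TaqMan qRT-PCR; AFP signal is housekeeping-normalized.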
# BCL2L11 (gene 10018) = assay: LTEA_HepaRG_BCL2L11: Life Technologies and Expression Analysis (LTEA) Assay for Bcl-2 (BCL2L11) gene using HepaRG (AID 2283473)
# How it was run: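 HepaRG, 48 h exposure, 8-pt half-log series from 100 uM in 0.5% DMSO, duplicates; qRT-PCR (Fluidigm TaqMan) for BCL2L11, housekeeping-normalized; bidirectional curve fit relative to DMSO baseline.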
# [13] = read-out: Apolipoprotein A-V (APOA5) gene, APOA5 (gene 116519); assay: LTEA_HepaRG_APOA5: Life Technologies and Expression Analysis (LTEA) Assay for Apolipoprotein A-V (APOA5) gene using HepaRG (AID 2283474)
# How it was run: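 HepaRG, 48 h chemical exposure in serum-free induction medium, 8-pt half-log series (top 100 uM), 0.5% DMSO vehicle, duplicates. Readout: APOA5 mRNA by qRT-PCR, housekeeping-normalized; bidirectional fit vs DMSO baseline.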
# [14] = read-out: Apoptosis regulator Bcl-2 (Homo sapiens) (UniProt P10415); assay: LTEA_HepaRG_BCL2: Life Technologies and Expression Analysis (LTEA) Assay for Bcl-2 gene using HepaRG (AID 2283475)
# How it was run: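 Expression change of BCL2 mRNA in HepaRG after 48 h dosing, quantified by TaqMan qRT-PCR against three endogenous controls. Concentration-response used eight points up to 100 uM, vehicle 0.5% DMSO.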
# [15] = read-out: Bcl-2 (BID) gene, BID (gene 637); assay: LTEA_HepaRG_BID: Life Technologies and Expression Analysis (LTEA) Assay for Bcl-2 (BID) gene using HepaRG (AID 2283476)
# How it was run: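 Gain or loss of BID expression is fitted relative to 0.5% DMSO vehicle. Human HepaRG liver cells received a 48 h chemical exposure over an eight-point concentration range.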
# Caspase-3 (Homo sapiens) = Caspase-3 (Homo sapiens) (UniProt P42574); assay: LTEA_HepaRG_CASP3: Life Technologies and Expression Analysis (LTEA) Assay for cysteine-aspartic acid protease (CASP3) using HepaRG (AID 2283477)
# Chain of Caspase-3 (Homo sapiens) (P42574 whole entry, looked up): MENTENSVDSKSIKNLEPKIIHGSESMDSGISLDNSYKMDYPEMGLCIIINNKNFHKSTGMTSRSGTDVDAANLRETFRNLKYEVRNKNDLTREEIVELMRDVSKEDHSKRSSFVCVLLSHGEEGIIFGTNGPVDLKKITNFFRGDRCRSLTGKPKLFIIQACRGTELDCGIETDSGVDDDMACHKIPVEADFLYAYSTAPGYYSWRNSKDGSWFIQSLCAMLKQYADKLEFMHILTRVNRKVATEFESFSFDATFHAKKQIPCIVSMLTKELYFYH
# How it was run: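 HepaRG, 48 h exposure, 8 conc. (top 100 uM, half-log steps, duplicate), 0.5% DMSO vehicle; qRT-PCR of CASP3 transcript, housekeeping-normalised (ACTB/GAPDH/POLR2A); bidirectional curve fit vs DMSO baseline.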
# [16] = read-out: Broad substrate specificity ATP-binding cassette transporter ABCG2 (Homo sapiens) (UniProt Q9UNQ0); assay: LTEA_HepaRG_ABCG2: Life Technologies and Expression Analysis (LTEA) Assay for ABC Transporter (ABCG2) using HepaRG (AID 2283465)
# How it was run: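 Differentiated HepaRG cells in serum-free induction medium were exposed for 48 h, in duplicate, to eight half-log concentrations up to 100 uM in 0.5% DMSO. ABCG2 mRNA was measured by TaqMan qRT-PCR, normalized to ACTB, GAPDH and POLR2A, and fitted bidirectionally versus DMSO.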
# [17] = read-out: ABC Transporter (ABCC2), ABCC2 (gene 1244); assay: LTEA_HepaRG_ABCC2: Life Technologies and Expression Analysis (LTEA) Assay for ABC Transporter (ABCC2) using HepaRG (AID 2283464)
# How it was run: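 qRT-PCR (TaqMan, Fluidigm array) read-out of ABCC2 mRNA, normalized to three housekeeping genes. Differentiated HepaRG cells were treated 48 h in serum-free induction medium with 8-point half-log series from 100 uM in 0.5% DMSO; curves fitted bidirectionally relative to DMSO.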
# Chain of Apoptosis regulator Bcl-2 (Homo sapiens) (P10415 whole entry, looked up): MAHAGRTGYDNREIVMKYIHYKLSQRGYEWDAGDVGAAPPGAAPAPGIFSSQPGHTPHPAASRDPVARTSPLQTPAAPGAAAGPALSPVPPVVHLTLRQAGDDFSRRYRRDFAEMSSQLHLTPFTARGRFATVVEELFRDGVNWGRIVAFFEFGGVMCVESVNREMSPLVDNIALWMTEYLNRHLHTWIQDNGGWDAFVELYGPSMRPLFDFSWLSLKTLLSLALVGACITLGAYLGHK
# Chain of Broad substrate specificity ATP-binding cassette transporter ABCG2 (Homo sapiens) (Q9UNQ0 whole entry, looked up): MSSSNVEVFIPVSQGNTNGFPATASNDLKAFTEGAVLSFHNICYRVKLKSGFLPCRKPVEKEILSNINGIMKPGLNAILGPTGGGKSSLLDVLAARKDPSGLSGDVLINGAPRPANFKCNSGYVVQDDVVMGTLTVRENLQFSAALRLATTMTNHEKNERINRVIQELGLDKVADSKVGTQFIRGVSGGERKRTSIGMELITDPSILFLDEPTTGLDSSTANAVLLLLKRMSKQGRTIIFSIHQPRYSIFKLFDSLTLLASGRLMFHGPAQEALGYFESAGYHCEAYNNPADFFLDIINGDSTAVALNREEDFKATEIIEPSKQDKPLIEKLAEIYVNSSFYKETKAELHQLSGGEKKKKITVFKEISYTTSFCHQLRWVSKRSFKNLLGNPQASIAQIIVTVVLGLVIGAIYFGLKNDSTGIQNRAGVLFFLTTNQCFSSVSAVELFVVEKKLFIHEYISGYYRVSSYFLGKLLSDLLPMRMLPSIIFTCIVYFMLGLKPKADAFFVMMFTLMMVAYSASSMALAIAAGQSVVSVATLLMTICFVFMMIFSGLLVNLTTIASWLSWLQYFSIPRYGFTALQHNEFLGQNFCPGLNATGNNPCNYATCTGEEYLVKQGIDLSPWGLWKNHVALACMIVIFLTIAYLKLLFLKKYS
compound,measurement,setting,value
CN1CCCC1=O,outcome,[1],inactive
same,outcome,[2],inactive
same,outcome,[3],inactive
same,outcome,[4],inactive
same,outcome,[5],inactive
same,outcome,[6],inactive
same,outcome,[7],inactive
same,outcome,[8],inactive
same,outcome,[9],inactive
same,outcome,[10],inactive
same,outcome,[11],inactive
same,outcome,[12],inactive
same,outcome,BCL2L11 (gene 10018),inactive
same,outcome,[13],inactive
same,outcome,[14],inactive
same,outcome,[15],inactive
same,outcome,Caspase-3 (Homo sapiens),inactive
NC(=O)Cn1c(=O)cc(CCN2CCN(c3nccc4sccc34)CC2)c2ccc(F)cc21,outcome,[1],inactive
same,outcome,[2],inactive
same,outcome,[3],inactive
same,outcome,[5],inactive
same,outcome,[6],inactive
same,outcome,[7],inactive
same,AC50,[8],50 µM (active)
same,outcome,[9],inactive
same,AC50,[10],29 µM (active)
same,outcome,[11],inactive
same,AC50,[12],50 µM (active)
same,outcome,BCL2L11 (gene 10018),inactive
same,outcome,[13],inactive
same,AC50,[14],50 µM (active)
same,outcome,[15],inactive
same,outcome,Caspase-3 (Homo sapiens),inactive
Cc1ccccc1Cl,outcome,[1],inactive
same,outcome,[2],inactive
same,outcome,[3],inactive
same,outcome,[4],inactive
same,outcome,[5],inactive
same,outcome,[16],inactive
same,outcome,[8],inactive
same,outcome,[9],inactive
same,outcome,[10],inactive
same,outcome,[11],inactive
same,outcome,[12],inactive
same,outcome,BCL2L11 (gene 10018),inactive
same,outcome,[13],inactive
same,outcome,[14],inactive
same,outcome,Caspase-3 (Homo sapiens),inactive
CC(CO)OC(C)CO (stereo not given) (tested in a mixture with another compound),outcome,[1],inactive
same,outcome,[2],inactive
same,outcome,[3],inactive
same,outcome,[4],inactive
same,outcome,[5],inactive
same,outcome,[6],inactive
same,outcome,[7],inactive
same,outcome,[8],inactive
same,outcome,[9],inactive
same,outcome,[10],inactive
same,outcome,[11],inactive
same,outcome,[12],inactive
same,outcome,BCL2L11 (gene 10018),inactive
same,outcome,[13],inactive
same,outcome,[14],inactive
same,outcome,Caspase-3 (Homo sapiens),inactive
CN[C@H]1CC[C@@H](c2ccc(Cl)c(Cl)c2)c2ccc(S(N)(=O)=O)cc21,outcome,[1],inactive
same,outcome,[2],inactive
same,AC50,[3],80.4 µM (active)
same,AC50,[5],15.8 µM (active)
same,AC50,[17],63.5 µM (active)
same,outcome,[16],inactive
same,AC50,[7],12.2 µM (active)
same,AC50,[8],5.79 µM (active)
same,outcome,[9],inactive
same,AC50,[10],82.6 µM (active)
same,outcome,[11],inactive
same,AC50,[12],23.8 µM (active)
same,outcome,BCL2L11 (gene 10018),inactive
same,outcome,[13],inactive
same,outcome,[14],inactive
same,outcome,Caspase-3 (Homo sapiens),inactive
CCCCCCC(=O)OCC,outcome,[1],inactive
same,outcome,[2],inactive
same,outcome,[3],inactive
same,outcome,[4],inactive
same,outcome,[5],inactive
same,outcome,[8],inactive
same,outcome,[9],inactive
same,outcome,[10],inactive
same,outcome,[11],inactive
same,outcome,[12],inactive
same,outcome,BCL2L11 (gene 10018),inactive
same,outcome,[13],inactive
same,outcome,[14],inactive
same,outcome,[15],inactive
same,outcome,Caspase-3 (Homo sapiens),inactive
